# Hits are enriched below; roughly 4.1% of the tested compounds scored in any of these assays.
# GDH-TPI counter-1: GDH-TPI coupling enzyme inhibitors, primary screen, artefact control for M. tuberculosis FBA inhibitor project, biochemical, absorbance, full deck | AID 588335, 2011 | inhibition, % at 4.8 µM | 360,000 compounds, 1.2% hits | GDH-TPI coupled enzyme counterscreen, NADH absorbance; in the data active = inhibition above about 30%;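 note: 0% = DMSO wells and 100% = wells lacking the enzyme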
# Rv3671c inh: Rv3671c serine protease inhibitors, primary screen, biochemical, fluorescence polarization, M. tuberculosis H37Rv. inhibition, % at 5.96 µM. P9WHR9. 320,000 compounds, 0.048% hits; in the data active = inhibition above about 38%;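 note: extracellular domain of Rv3671c used as enzyme; 0% = enzyme with DMSO and 100% = no enzyme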
# Target sequence (P9WHR9 whole entry, looked up, the tested form may be a part): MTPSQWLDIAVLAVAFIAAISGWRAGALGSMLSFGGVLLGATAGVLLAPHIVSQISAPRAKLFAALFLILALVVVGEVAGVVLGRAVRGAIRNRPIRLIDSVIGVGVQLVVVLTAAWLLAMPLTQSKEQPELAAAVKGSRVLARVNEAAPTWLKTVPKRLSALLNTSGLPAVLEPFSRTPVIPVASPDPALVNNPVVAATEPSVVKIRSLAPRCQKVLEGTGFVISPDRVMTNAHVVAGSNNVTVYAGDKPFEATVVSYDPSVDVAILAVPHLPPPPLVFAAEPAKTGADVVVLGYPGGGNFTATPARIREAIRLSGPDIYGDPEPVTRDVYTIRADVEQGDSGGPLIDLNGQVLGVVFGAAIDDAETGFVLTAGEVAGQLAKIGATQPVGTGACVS
# Vc quorum ag: inducers of Vibrio cholerae quorum light production without autoinducers, primary screen, BH1578 luxS cqsA deficient, single point; V. cholerae BH1578 lux reporter, luminescence, 6 h; activation, % at 18.7 µM; 350,000 compounds, 0.16% hits; in the data active = activation mostly above about 9.7%, no sharp cut-off
# Mtb UGM inh: M. tuberculosis UGM enzyme inhibitors, primary screen, biochemical, fluorescence polarization, single point; purified UGM, fluorescence polarization probe displacement; inhibition, % at 10 µM; 320,000 compounds, 0.06% hits; AID 504406, 2011; in the data active = inhibition above about 10%, passing the limit was not always enough
# FBA Mtb inh: Mtb FBA enzyme inhibitors, primary screen, biochemical, fluorescence, strain H37Rv | purified M. tuberculosis FBA, fluorescence read-out | inhibition, % at 1 µM | 360,000 compounds, 2.3% hits | AID 588726, 2011;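 note: 0% = vehicle and 100% = reference inhibitor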
# RecA intein inh: Mtb RecA intein splicing inhibitors, primary screen, biochemical, fluorescence, HTS | AID 2221, 2009 | 290,000 compounds, 0.75% hits | inhibition, % (no concentration beside the values) | cell-free RecA intein splicing | Protein RecA (Mycobacterium tuberculosis (strain ATCC 25618 / H37Rv)), P9WHJ3; in the data active = inhibition above about 30%;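 note: 0% = vehicle wells and 100% = reference inhibitor control wells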
# Mtb FBA confirm: M. tuberculosis aldolase blockers, biochemical, fluorescence, strain H37Rv, confirmation | AID 651616, 2012 | inhibition, % at 1 µM | purified M. tuberculosis FBA, fluorescence read-out | 5,600 compounds, 78% hits | shares compounds with FBA Mtb inh;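 note: 0% = vehicle wells and 100% = reference inhibitor wells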
# GDH-TPI counter-2: GDH-TPI coupling enzyme inhibitors, artefact control for M. tuberculosis FBA inhibitor project, biochemical, fluorescence, high throughput. 5,600 compounds, 81% hits. GDH-TPI coupled enzyme counterscreen. shares compounds with FBA Mtb inh. inhibition, % at 1 µM; in the data active = inhibition above about 10%
# * hit, by the source's call; i = inactive; · = no result given; + = active, no number. Cut-off read from the data, not from the text of the source, unless noted: active = inhibition above about 27%; inactive = the rest.
SMILES,GDH-TPI counter-1,Rv3671c inh,Vc quorum ag,Mtb UGM inh,FBA Mtb inh,RecA intein inh,Mtb FBA confirm,GDH-TPI counter-2
CC(=O)Nc1cccc2c1C(=O)NC2=O,1.9,-2.6,i,4.1,28.1*,-0.6,54.4*,43.2*
Clc1ccccc1C1=CC(c2ccco2)n2ncnc2N1 (stereo unspecified),14.2,2.9,-0.8,-3.3,35.2*,-70.8,156.4*,126.3*
COc1cc(OC)cc(-c2c(-c3cccs3)c3cc(-c4ccc5cc[nH]c5c4)ccc3n2C)c1,37.9*,-1.8,i,-1.9,28.1*,·,116.2*,110.6*
O=C(O)CNS(=O)(=O)c1ccc2c(c1)C(=O)c1cc(S(=O)(=O)NCC(=O)O)ccc1-2,12.4,·,1.8,-0.4,2.3,-1.9,·,·
CCS(CC)=NS(=O)(=O)c1ccc(NC(C)=O)cc1,-1.3,4.3,-0.9,·,63.9*,-1.1,98.3*,86.7*
COc1ccc2nc(-c3ccc(F)cc3)sc2c1,8.8,-7.2,11.1,-1.4,97.9*,4.5,+,+
CCOc1ccc2oc(C(=O)O)c(C)c2c1,2.5,-0.8,i,-0.7,17.6,-3.3,·,·
CC1(C)Cc2c(c(N3CCCC3)nc3sc(C(=O)Nc4ccccc4)c(N)c23)CO1,29.3,10.0,-0.9,-4.2,33.7*,2.8,+,+
N#Cc1ccccc1C[C@H](N)C(=O)NC[C@H]1O[C@@H](n2ccc(N)nc2=O)[C@H](O)[C@@H]1O,-1.4,·,0.0,·,3.6,·,·,·
OCCCNc1cc(-c2ccccc2)nc2cc(-c3ccc(F)cc3)nn12,14.7,-11.1,-0.7,-2.3,58.9*,-7.9,102.0*,77.5*
O=[N+]([O-])c1c(NCCO)cc(N2CCCCC2)c2nonc12,13.2,-5.2,-0.1,2.8,-23.4,·,·,·
C[C@H](CO)N1C[C@H](C)[C@@H](CN(C)C(=O)Nc2ccc(C(F)(F)F)cc2)Oc2ccc(NC(=O)C3CCCCC3)cc2C1=O,-4.2,-10.5,-0.5,0.7,-2.4,·,·,·
CCCNC(=O)C1(C)CCCN(C(=O)c2cc(C)nn2C(C)(C)C)C1 (stereo unspecified),-0.4,·,0.5,·,-0.7,·,·,·
O=S(=O)([N-]c1nc2ccccc2nc1-n1cc[n+](Cc2ccccc2)c1)c1ccc(Br)cc1,11.1,-8.2,-0.9,2.4,27.0*,-10.6,+,178.6*
COc1cc2c3nnc(-c4ccccc4)c-3cn(Cc3ccc(F)cc3)c2cc1OC,13.0,-4.0,-0.4,5.1,31.8*,-124.2,127.3*,93.6*
COc1ccccc1CCC(=O)Nc1ccc2c(c1)c(=O)n(C)n2-c1cccs1,8.2,·,-0.4,·,0.9,·,·,·
O=C(O)c1ccc(N=Nc2c(O)ccc3ncccc23)cc1,5.6,-2.9,0.3,1.3,-6.3,9.2,·,·
O=C(c1nc2nc(-c3ccc(Cl)cc3)cc(C(F)(F)F)n2n1)N1CCOCC1,26.5,-1.2,2.9,-2.2,32.8*,1.9,120.7*,94.1*
c1ccc(N2CCCCC2)c(Nc2nc3ccccc3n3cnnc23)c1,3.7,0.8,i,-1.7,5.8,-2.5,·,·
Cc1cccc(Oc2nc3ccccn3c(=O)c2/C=C(\C#N)C(=O)NC2CCS(=O)(=O)C2)c1C (stereo unspecified),7.8,2.2,-0.3,-1.8,50.8*,-23.9,106.6*,79.7*
CCOC(=O)N1CCN(C(=O)c2ccc(CS(=O)c3cccc(C)c3)o2)CC1 (stereo unspecified),6.2,·,-0.8,·,-0.4,·,·,·
